This note sets out measurements from PubChem BioAssay (NCATS).

Results filed as inconclusive are left out. Values without a mark were called inactive. Active and inactive are the calls of the source. Calls follow the shape of the dose curve; as a rule, active = well fitted curve in the direction sought with a large enough effect; inconclusive = small, poorly fitted or top-dose-only effect, or another doubt; inactive = no such curve, though single readings can be large; an effect the other way counts as inactive or inconclusive.

For one experiment, the system named is C33A. Put plainly: Primary qHTS to identify gynecologic anti-cancer compounds using libraries of approved drugs and bioactive compounds (AID 1345084). Also: nearly all actives have a fitted effect of over 55% in size. The following applies: Gynecologic cancer cell panel viability, ATPlite luminescence, 48 h; series mostly up to 57.5 µM. An outline of the steps:
(§1)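 48 h compound exposure at 37 C, 5% CO2; five-point qHTS. ATPlite luminescence readout of cell ATP.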
(In qHTS, concentration-response curves come from the screen itself.)

The subject of the next experiment is CAOV3. Described as above. The following applies: Gynecologic cancer cell panel viability, ATPlite luminescence, 48 h; series mostly up to 57.5 µM. An outline of the steps: as §1
The next experiment relates to CASKI. The experiment is described as above. The following applies: Gynecologic cancer cell panel viability, ATPlite luminescence, 48 h; series mostly up to 57.5 µM. An outline of the steps:
as §1
Background: In ATP-based viability assays light output follows the ATP content of the culture.

A further experiment relates to Es-2. Described as above. Particulars: Gynecologic cancer cell panel viability, ATPlite luminescence, 48 h; series mostly up to 57.5 µM. An outline of the steps: as §1
A further experiment has as its system Hek293T. The description is as above. Particulars: Gynecologic cancer cell panel viability, ATPlite luminescence, 48 h, control line for the selectivity index; series mostly up to 57.5 µM. In a few lines: as §1
In another experiment the test system is JEG-3. Described as above. Particulars: Gynecologic cancer cell panel viability, ATPlite luminescence, 48 h; series mostly up to 57.5 µM. In a few lines: as §1
The test system of a further experiment is OV90. Described as above. The following applies: Gynecologic cancer cell panel viability, ATPlite luminescence, 48 h; series mostly up to 57.5 µM. In a few lines:
as §1

In the next experiment the test system is PA-1. The experiment is described as above. The following applies: Gynecologic cancer cell panel viability, ATPlite luminescence, 48 h; series mostly up to 57.5 µM. An outline of the steps:
as §1

The test system of another experiment is SKOV3. The experiment is described as above. The following applies: Gynecologic cancer cell panel viability, ATPlite luminescence, 48 h; series mostly up to 57.5 µM. An outline of the steps: as §1
For the next experiment, the system named is Tov-21-G. The experiment is described as above. Particulars: Gynecologic cancer cell panel viability, ATPlite luminescence, 48 h; series mostly up to 57.5 µM. In a few lines: as §1
For a further experiment, the system named is Tov112D. Described as above. Particulars: Gynecologic cancer cell panel viability, ATPlite luminescence, 48 h; series mostly up to 57.5 µM. In a few lines: as §1
For a further experiment, the system named is HeLa. The experiment is described as above. Particulars: Gynecologic cancer cell panel viability, ATPlite luminescence, 48 h; series mostly up to 57.5 µM. In a few lines:
as §1

A short description of experiment [1]: Drug repurposing screens with cells derived from glioblastoma tumor samples (AID 1345199). Also: nearly all actives have a fitted effect of over 40% in size. Particulars: GBM patient neurospheres viability, ATP luminescence, 48 h. In a few lines:
(§2)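 Primary testing used CD133+ neurospheres from four GBM patients, seven concentrations, 48 h exposure and ATP-based viability; confirmation added three slower-growing patient lines.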

The next experiment concerns astro. The description is as above. The following applies: viability, ATP luminescence, 48 h; series mostly up to 91.6 µM. In a few lines: as §2
% is scaled to controls: 0 for no effect and ±100 for the full control effect; potency is read from the fitted curve at half-maximal effect.

Take `COc1c2c(c(C)c3c1C(=O)OC3)OC1(C)CC(O)C(C(C)(C)O)C(C)(CCC(=O)O)C1C2` (configuration not stated): the Potency entry in the experiment with C33A, in the experiment on CAOV3, with CASKI, in the experiment on Es-2, in the experiment on Hek293T and in the experiment on JEG-3 was “inactive” each time. The Potency result with OV90, in the experiment on PA-1, with SKOV3, in the experiment on Tov-21-G and in the experiment on Tov112D was “inactive” throughout.
In the case of `COc1cc(O)cc(C)c1C(=O)O[C@H]1[C@@H](OC(C)=O)[C@H](n2ccc(=O)[nH]c2=O)O[C@@H]1CO`, the Potency result in the experiment with C33A, in the experiment with CAOV3, in the experiment with CASKI, in the experiment on Es-2, in the experiment with HeLa and in the experiment on JEG-3 was “inactive” in each case. Moreover, the Potency entry in the experiment with OV90, with PA-1, with SKOV3, in the experiment with Tov-21-G and with Tov112D was “inactive” each time.
Consider `C(#Cc1nc2ncccc2nc1OCCN1CCCC1)c1ccccc1`, for which the Potency in the experiment with C33A was 7.08 µM (active); in the experiment on CAOV3 it was 7.08 µM (active); with CASKI, 17.8 µM (active); with Es-2, 3.55 µM (active); with Hek293T it was 10 µM (active); with PA-1, 6.31 µM (active). Further, the Potency with SKOV3, in the experiment on Tov-21-G and with Tov112D was 14.1 µM (active) throughout.
For `CCOCc1cc(OC)c(-c2ccc(C[C@H](NC(=O)c3c(F)cccc3F)C(=O)O)cc2)c(OC)c1`, the Potency entry in the experiment with C33A, in the experiment on CAOV3, in the experiment on CASKI, in the experiment with Es-2, in the experiment on HeLa and with JEG-3 was “inactive” in each case. Also, the Potency entry with OV90, in the experiment with PA-1, with SKOV3 and in the experiment on Tov-21-G was “inactive” each time.
As for `CCCCNc1ccc(-c2ccc(CN3CCOCC3)cn2)c(NC2CCC(O)CC2)c1` (configuration not stated), the Potency entry in the experiment with C33A, with CASKI, in the experiment with Es-2, with Hek293T, with JEG-3 and with OV90 was “inactive” throughout. The Potency entry in the experiment with SKOV3, in the experiment with Tov-21-G and in the experiment on Tov112D was “inactive” throughout. In addition, the Potency in the experiment with CAOV3 was 1.78 µM (active).
For `COc1ccc2c(OC)c3ccoc3nc2c1OC`, the Potency entry with C33A, with CAOV3, in the experiment with CASKI, with Es-2, with Hek293T and in the experiment on JEG-3 was “inactive” each time. In addition, the Potency entry in the experiment on OV90, in the experiment with PA-1, with SKOV3, with Tov-21-G and in the experiment with Tov112D was “inactive” in each case.
On to `CC(C)NCC(C(=O)N1CCN(c2ncnc3c2C(C)CC3O)CC1)c1ccc(Cl)cc1` (configuration not stated), for which the Potency was 3.98 µM (active) with C33A and 0.794 µM (active) with Tov-21-G. In addition, the Potency result in the experiment on CAOV3, with CASKI, in the experiment with Es-2, in the experiment with HeLa, in the experiment with PA-1 and in the experiment with Tov112D was “inactive” throughout.
Turning to `Cc1ccc(-c2ccc3ncc4c(c3n2)n(C2CCN(C(=O)[C@H](C)O)CC2)c(=O)n4C)cn1`, the Potency in the experiment with C33A is 0.282 µM (active); in the experiment on CAOV3 it was 0.708 µM (active); in the experiment on CASKI, 0.794 µM (active); with HeLa it was 1 µM (active); with Hek293T it was 0.355 µM (active); in the experiment with JEG-3, 7.08 µM (active). The figures for the Potency in the experiment on PA-1, in the experiment on SKOV3 and with Tov112D were 0.631 µM (active), 1.41 µM (active) and 0.0891 µM (active), respectively.
As for `Cc1cc2c(F)c(Oc3ncnn4cc(OCC(C)O)c(C)c34)ccc2[nH]1` (configuration not stated), the Potency entry in the experiment on C33A, with CAOV3, with CASKI, in the experiment with Es-2, in the experiment on OV90 and in the experiment with SKOV3 was “inactive” each time. The Potency result in the experiment on Tov-21-G and in the experiment with Tov112D was “inactive” in each case.
For the compound `C=C1C(=O)O[C@@H]2C/C(C)=C\C(=O)/C=C(\C)[C@@H](OC(=O)/C(C)=C\C)[C@H](O)[C@@H]12`, the Potency in the experiment with C33A was 10 µM (active); in the experiment on CAOV3, 7.94 µM (active); with Es-2 it was 4.47 µM (active); with Hek293T, 7.94 µM (active); in the experiment with JEG-3 it was 7.08 µM (active); in the experiment with PA-1, 2.82 µM (active). Also, the Potency with SKOV3 is 11.2 µM (active); in the experiment on Tov-21-G, 7.94 µM (active); in the experiment on Tov112D, 11.2 µM (active). Also, the Potency entry in the experiment with CASKI was “inactive”.
As to `FC(F)(F)c1cc(-c2ncn(/C=C\c3nnco3)n2)cc(C(F)(F)F)c1`, the Potency result in the experiment with C33A, with CAOV3, in the experiment on CASKI, in the experiment with HeLa, in the experiment with OV90 and in the experiment with SKOV3 was “inactive” each time. Further, the Potency entry in the experiment on Tov-21-G and with Tov112D was “inactive” each time. Further, in the experiment on Es-2, the Potency is 3.16 µM (active).
For the compound `Cc1cc(C(=O)N2Cc3cnn(C)c3Nc3ccccc32)ccc1CNC(=O)N1CCC[C@H]1C(=S)N1CCCN(C)CC1`, the Potency entry in the experiment on C33A, in the experiment on CAOV3, in the experiment on Es-2, with HeLa, with Hek293T and with JEG-3 was “inactive” in each case. Further, the Potency entry with OV90, in the experiment with PA-1, with Tov-21-G and in the experiment with Tov112D was “inactive” each time.
As for `Cc1c(CN2CCN(C(=O)C(C)O)CC2)sc2c(N3CCOCC3)nc(-c3cnc(N)nc3)nc12` (configuration not stated), the Potency in the experiment on C33A was 2 µM (active); with CAOV3, 1.41 µM (active); with CASKI, 1.26 µM (active); with Hek293T, 0.891 µM (active); in the experiment with OV90 it was 1.78 µM (active); in the experiment on SKOV3, 1 µM (active). For the same compound, the Potency in the experiment with Tov-21-G was 2.24 µM (active).
As to `COc1cc2nc(N3CCC(N4CCCCC4)CC3)nc(NC3CCCCCC3)c2cc1OC`, the Potency with C33A is 25.1 µM (active); in the experiment on CAOV3, 7.08 µM (active); in the experiment with OV90 it was 22.4 µM (active); in the experiment on SKOV3 it was 22.4 µM (active).
Regarding `COc1ccc(-c2cnc3ccc(NCc4ccc(S(N)(=O)=O)cc4)nn23)cc1OC`, the Potency result with C33A, in the experiment with CAOV3, in the experiment with Es-2, in the experiment on HeLa, in the experiment on Hek293T and with JEG-3 was “inactive” each time. Besides, the Potency result in the experiment with Tov-21-G and in the experiment on Tov112D was “inactive” throughout.
`CC(=O)O[C@H]1C(=O)[C@@]2(C)[C@H]([C@H](OC(=O)c3ccccc3)[C@]3(O)C[C@H](OC(=O)[C@H](O)[C@@H](NC(=O)c4ccccc4)c4ccccc4)C(C)=C1C3(C)C)[C@]1(OC(C)=O)CO[C@@H]1C[C@@H]2O`: the activity change, negative = cytotoxicity was -4.13% [at 11.6 µM] in the experiment on C33A, -17.1% [at 11.6 µM] in the experiment on CAOV3, -15.2% [at 11.6 µM] with OV90 and 0% [at 11.6 µM] in the experiment with SKOV3. The Potency is 0.126 µM (active) with Es-2; 0.0316 µM (active) in the experiment on HeLa; 31.6 µM (active) in [1] (tumour line A); 0.1 µM (active) in [1] (tumour line D); 39.8 µM (active) in the experiment with astro. In addition, the activity, negative = cell killing in experiment [1] (at 45.9 µM (top of the series), tumour line B) was -12.5%.
In the case of `Cc1ncc(CCCN(C)C)cc1Nc1ncc2c(n1)-c1ccc(C(F)(F)F)cc1NC(=S)C2`, the Potency entry in the experiment with C33A, in the experiment with CAOV3, in the experiment with CASKI, in the experiment on JEG-3 and in the experiment with Tov-21-G was “inactive” throughout.
Take `Cc1nc(NC(=O)N2CCCC2C(N)=O)sc1-c1csc(C(C)(C)C)n1` (configuration not stated): the Potency result in the experiment with C33A, in the experiment on CAOV3, with Es-2, in the experiment on Hek293T, in the experiment on JEG-3 and with OV90 was “inactive” each time. Further, the Potency entry with Tov-21-G and in the experiment with Tov112D was “inactive” throughout. In addition, the Potency with SKOV3 was 3.16 µM (active).
Take `C=C1C(=O)O[C@@H]2/C=C(\C)C(=O)/C=C/[C@](C)(O)C[C@@H](OC(=O)C(C)C)[C@@H]12`: the Potency is 8.91 µM (active) with C33A; 2.82 µM (active) in the experiment on CAOV3; 3.16 µM (active) in the experiment with Es-2; 4.47 µM (active) in the experiment on Hek293T; 4.47 µM (active) with PA-1; 5.62 µM (active) in the experiment with SKOV3. Besides, the Potency with Tov-21-G is 3.98 µM (active); in the experiment with Tov112D it was 15.8 µM (active).
